Here are results for two molecules from PubChem BioAssay (NCATS).

The target in experiment [1] is Cytochrome P450 3A4 (Homo sapiens) (UniProt P08684). The experiment in a line: qHTS Assay for Activators of Cytochrome P450 3A4 (AID 885). Also: nearly all actives have a fitted effect of over 65% in size. The method in brief:
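Human CYP3A4 dealkylates Luciferin-PPXE to luciferin, which luciferase detection converts to light. Substrate was at its KM (25uM), buffer 200mM KPO4, reaction 60 min at RT.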

The target in experiment [2] is DNA dC->dU-editing enzyme APOBEC-3G (Homo sapiens) (UniProt Q9HC16). The experiment in a line: qHTS for inhibitors of Vif-A3G interactions: Validation (AID 588379). Also: 0% is about no effect. The procedure, abridged:
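Yellow fluorescence (Ex 488, Em 500-530) of Vif-coexpressing HeLa A3G-eYFP cells, scanned by Acumen cytometer, reports blocked A3G degradation. Cells plated at 700/well overnight at 37 deg C before compound addition, then a further overnight compound incubation at 37 deg C.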

The target in experiment [3] is Estrogen receptor (Homo sapiens) (UniProt P03372). The experiment in a line: qHTS assay for small molecule antagonists of estrogen receptor alpha signaling (AID 588513; active = well fitted curve in the direction sought with a large enough effect in the signal ratio, with a control signal flat, not every such curve was filed as active; the % refers to the signal ratio; also: % is scaled to controls: 0 for no effect and ±100 for the full control effect). The method in brief:
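Beta-lactamase reporter, antagonist mode, HEK 293 GripTite cells; 0.5nM E2 stimulus, 18 h, 37 C; CCF4 dye 2 h RT; fluorescence. IC50 and efficacy from Hill fits, normalized to E2 and DMSO.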

Experiment [4] shares this target. As to the kind of experiment: qHTS assay for small molecule agonists of estrogen receptor alpha signaling (AID 588514; calls by dose curve;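 also: 0% = vehicle only and 100% = reference agonist; nearly all actives have a fitted effect of over 70% in size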). The method in brief: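 Fluorescence from CCF4 cleavage reports ER-alpha-driven beta-lactamase expression in HEK 293 cells treated 18 hrs at 37 C. Data normalized to 17-beta-estradiol (20 nM) and DMSO, fitted to Hill equation.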
In experiment [5] the target is Androgen receptor (Homo sapiens) (UniProt P10275). The experiment in a line: qHTS assay for small molecule agonists of androgen receptor signaling (AID 588515; active = well fitted curve in the direction sought with a large enough effect in the signal ratio, with a control signal flat; the % refers to the signal ratio; also: % is scaled to controls: 0 for no effect and ±100 for the full control effect). The conditions noted are these: AR-UAS-bla HEK293, beta-lactamase ratio, agonist 16 h; activation: stronger effect = higher value. The method in brief: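 Stimulation of an AR-responsive β-lactamase reporter in GripTite HEK293 cells was measured after 16 h compound exposure at 37 °C, via CCF4 fluorescence after 2 h RT. EC50 from Hill fits, normalized to R1881 at 30 nM.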

The target is the same in experiment [6]. The experiment in a line: qHTS assay for small molecule antagonists of androgen receptor signaling (AID 588516; active = well fitted curve in the direction sought with a large enough effect in the signal ratio, with a control signal flat, not every such curve was filed as active; the % refers to the signal ratio; also: % is scaled to controls: 0 for no effect and ±100 for the full control effect). The procedure, abridged: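 HEK293 AR-UAS-bla cells, 10% dialyzed FBS medium; cpd titration + R1881 10 nM final, 16 h 37 C; CCF4 2 h RT; FRET ratio; IC50/efficacy via Hill fit.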
Experiment [7] concerns the target Bile acid receptor (Homo sapiens) (UniProt Q96RI1). The experiment in a line: qHTS assay for small molecule antagonists of farnesoid X receptor signaling (AID 588526; calls by dose curve; also: % is scaled to controls: 0 for no effect and ±100 for the full control effect). The procedure, abridged: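 Beta-lactamase reporter antagonist mode: HEK293T FXR-UAS-bla cells, titrated compound, CDCA stimulation, 16 h 37 C, CCF4 dye 2 h RT. Data normalized to CDCA 50 uM and DMSO; Hill-fit IC50.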

Experiment [8] is described as follows: qHTS assay for small molecule antagonists of peroxisome proliferator-activated receptor delta signaling (AID 588535; active = well fitted inhibition curve with a large enough effect in the signal ratio, with a control signal flat, not every such curve was filed as active; the % refers to the signal ratio;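 as to max response: cells co-treated with a PPAR-delta agonist as stimulator during compound exposure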). The conditions noted are these: HEK293T PPARd-UAS-bla, beta-lactamase FRET ratio, 18 h; 460 nm channel. The method in brief:
(§1)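 Antagonist-mode qHTS using GeneBLAzer PPAR-delta-UAS-bla HEK293T cells; compound exposure 18 hrs at 37 C over a titration. Ratiometric CCF4 fluorescence at 460/530 nm; concentration-response points fitted to the Hill equation.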

The target of experiment [9] is Peroxisome proliferator-activated receptor delta (Homo sapiens) (UniProt Q03181). The experiment is described as above. The procedure, abridged: as §1
Experiment [10] concerns the target Peroxisome proliferator-activated receptor gamma (Homo sapiens) (UniProt P37231). The experiment in a line: qHTS assay for small molecule agonists of peroxisome proliferator-activated receptor gamma signaling (AID 588536; active = well fitted curve in the direction sought with a large enough effect in the signal ratio, with a control signal flat, not every such curve was filed as active; the % refers to the signal ratio;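 also: 0% = DMSO basal wells and 100% = rosiglitazone at 2 µM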). The method in brief:
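Cells were plated and held 6–6.5 h at 37 C, then compounds were added as a titration series. After a further 16 h, CCF4 dye was loaded for 2 h at room temperature and emission at 460/530 nm recorded.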

Experiment [11] shares this target. As to the kind of experiment: qHTS assay for small molecule antagonists of peroxisome proliferator-activated receptor gamma signaling (AID 588537; active = well fitted inhibition curve with a large enough effect in the signal ratio, with a control signal flat, not every such curve was filed as active; the % refers to the signal ratio;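 also: reporter cells co-stimulated with 50 nM rosiglitazone agonist during compound treatment; % of control where 0% means no effect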). The method in brief: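 Cell-based beta-lactamase assay; GW9662 served as the antagonist control. Stimulation used rosiglitazone, final 50 nM, 16 h, 37 C.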
The target in experiment [12] is Vitamin D3 receptor (Homo sapiens) (UniProt P11473). The experiment in a line: qHTS assay for small molecule antagonists of vitamin D receptor signaling (AID 588541; calls by dose curve). The procedure, abridged: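 Antagonist-mode beta-lactamase reporter assay: HEK293T VDR-UAS-bla cells were exposed to titrated compound alongside 1-alpha,25-dihydroxyvitamin D3 at 3 nM final for 16 h. Values were normalized to the 50 nM agonist control and DMSO basal, with IC50 and efficacy from Hill equation fits.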

The target is the same in experiment [13]. The experiment in a line: qHTS assay for small molecule agonists of vitamin D receptor signaling (AID 588543; calls by dose curve;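 also: 0% = DMSO basal and 100% = reference agonist control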). The procedure, abridged: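 β-lactamase reporter, VDR-UAS-bla HEK293T, agonist mode. Cells plated 5 h at 37 °C, compound titration 16 h at 37 °C, CCF4 dye 2 h RT, ratio 460/530 nm. Hill fit → EC50, efficacy vs 50 nM 1α,25-(OH)2D3.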
Experiment [14] can be described thus: qHTS assay for small molecule agonists of retinoid X receptor alpha signaling (AID 588544; calls by dose curve;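 as to activation: 0% = DMSO basal wells and 100% = reference agonist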). The conditions noted are these: HEK293T RXRa-UAS-bla, beta-lactamase reporter, 18 h; 530 nm emission.
The target of experiment [15] is Retinoic acid receptor RXR-alpha (Homo sapiens) (UniProt P19793). The description is as above.
Experiment [16] addresses Thyroid hormone receptor beta (Homo sapiens) (UniProt P10828). As to the kind of experiment: qHTS assay for small molecule agonists of thyroid hormone receptor beta signaling (AID 588545; calls by dose curve;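 also: 0% = DMSO only and 100% = 10 nM T3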). The procedure, abridged:
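Beta-lactamase reporter activity under TR response element control is measured in HEK 293 cells after 18 hrs compound exposure. Signal is ratiometric CCF4 fluorescence, 460/530 nm.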

A short description of experiment [17]: qHTS assay for small molecule antagonists of retinoid X receptor alpha signaling (AID 588546; active = well fitted inhibition curve with a large enough effect in the signal ratio, with a control signal flat, not every such curve was filed as active; the % refers to the signal ratio). Conditions: HEK293T RXRa-UAS-bla, beta-lactamase ratio, antagonist mode; measured here: W530 green channel, cytotoxicity proxy. The method in brief: (§2)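 Beta-lactamase reporter inhibition, read as CCF4 fluorescence ratio (ex 405, em 460/530 nm) after 2 h at RT. HEK293T UAS-bla cells, 2500/well, were stimulated with 9-cis-RA at 500 or 100 nM final alongside test compound for 18 h at 37 C.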

Experiment [18] has as its target Retinoic acid receptor RXR-alpha (Homo sapiens) (UniProt P19793). The description is as above. Conditions: HEK293T RXRa-UAS-bla, beta-lactamase ratio, antagonist mode. The procedure, abridged:
as §2

Experiment [19] deals with Thyroid hormone receptor beta (Homo sapiens) (UniProt P10828). As to the kind of experiment: qHTS assay for small molecule antagonists of thyroid hormone receptor beta signaling (AID 588547; active = well fitted inhibition curve with a large enough effect in the signal ratio, with a control signal flat, not every such curve was filed as active; the % refers to the signal ratio). Conditions: TR-UAS-bla HEK293, beta-lactamase ratio, antagonist mode, 18 h. The procedure, abridged:
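Inhibition of T3-driven (0.4nM final) beta-lactamase reporter activity was measured over 0.59 nM to 92 uM compound after 18 h at 37 C. The cells were GripTite HEK293 TR-UAS-bla in charcoal/dextran-stripped serum, with CCF4 ratio read-out and IC50 from Hill fits.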

Experiment [20] in a line: qHTS assay for small molecule agonists of the antioxidant response element (ARE) signaling pathway (AID 651741; active = well fitted activation curve with a large enough effect in the signal ratio; the % refers to the signal ratio; also: % of control where 0% means no effect). The method in brief:
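Agonist activity is measured as ARE-driven beta-lactamase expression in a stable HepG2 reporter line, using 16 h compound treatment at 37 C and a FRET substrate fluorescence readout after 2 h.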

A short description of experiment [21]: qHTS assay for small molecule activators of the p53 signaling pathway (AID 651743; active = well fitted activation curve with a large enough effect in the signal ratio, not every such curve was filed as active; the % refers to the signal ratio; also: series mostly up to about 92 µM; % of control where 0% means no effect). Conditions: HCT-116 p53RE-bla, beta-lactamase FRET ratio, 16 h; activation: stronger effect = higher value. The method in brief:
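A beta-lactamase reporter under p53 response element control, stably carried by HCT-116 cells, reported pathway activation. Test compounds were applied for 16 hours at 37 C, and fluorescence was measured 2 hours after adding the B/G FRET substrate.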

Experiment [22] in a line: qHTS assay for small molecule activators of the nuclear factor-kappa B (NF-kB) signaling pathway (AID 651749; active = well fitted activation curve with a large enough effect in the signal ratio; the % refers to the signal ratio; also: series mostly up to about 77 µM; % of control where 0% means no effect). The conditions noted are these: NF-kB-bla ME-180 cells, beta-lactamase FRET ratio, 16 h; activation: stronger effect = higher value. The method in brief:
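FRET-based beta-lactamase detection in ME-180 cells reports NF-kB response-element-driven transcription following overnight (16 hr) compound treatment.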

Experiment [23] in a line: qHTS assay for environmental chemicals that activate the Aryl hydrocarbon Receptor (AhR) signaling pathway (AID 651777). Also: % of control where 0% means no effect; nearly all actives have a fitted effect of over 15% in size. Conditions: 1A2-DRE human hepatoma cells, luciferase, 24 h; activation: stronger effect = higher value. The method in brief:
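AhR activation is scored as a rise in luciferase from a stable DRE–CYP1A2 promoter construct in human hepatoma cells. Treatment lasts 24 hr at 37 C; detection uses One-Glo after 30 min at room temperature.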

The target of experiment [24] is Peroxisome proliferator-activated receptor alpha (Homo sapiens) (UniProt Q07869). The experiment in a line: qHTS assay for small molecule agonists of the peroxisome proliferator-activated receptor alpha (PPARalpha) signaling pathway (AID 651778). Also: % of control where 0% means no effect. Conditions: PathHunter PPARalpha complementation, chemiluminescence, 6 h; max response: stronger effect = higher value. The method in brief: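 Chemiluminescence from complemented enzyme reported PPARalpha activation in cells after 6 hr of compound treatment at 37 C. The detection reagent was incubated for 60 min at room temperature, and compounds were scored as agonists.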

Experiment [25] is described as follows: qHTS assay for small molecule agonists of the antioxidant response element (ARE) signaling pathway measured by Nrf2-dependant transcriptional activity (AID 720636; active = well fitted curve in the direction sought with a large enough effect in the repeat runs; an effect the other way counts as inactive or inconclusive;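 also: HepG2 cells with an ARE-driven luciferase reporter; % of control where 0% means no effect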). The method in brief: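 First, ARE-luc HepG2 cells attached for 6 hr at 37 C in 1% dialyzed FBS medium. Next, compound or DMSO was added and incubated 16 hr. Finally, ONE-Glo reagent was added and luminescence measured after 30 min.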

Experiment [26] is described as follows: qHTS assay for small molecule agonists of the antioxidant response element (ARE) signaling pathway measured by Nrf2-dependant transcriptional activity - cell viability counter screen (AID 720653; active = well fitted curve in the direction sought with a large enough effect in the repeat runs; an effect the other way counts as inactive or inconclusive; also: % is scaled to controls: 0 for no effect and ±100 for the full control effect). Conditions: ARE-bla HepG2 viability, CellTiter-Glo ATP luminescence, 16 h; max response: stronger effect = lower value. The method in brief: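 Cytotoxicity counter screen: intracellular ATP quantified by CellTiter-Glo luminescence in the same ARE-bla HepG2 plates, after 16 h compound exposure and a 2 h beta-lactamase substrate step.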

Experiment [27] can be described thus: qHTS assay for cell viability of HEK293 cells (AID 743288). Also: % is scaled to controls: 0 for no effect and ±100 for the full control effect; nearly all actives have a fitted effect of over 50% in size. The conditions noted are these: ATP luminescence (CellTiter-Glo), 18 h; max response: stronger effect = lower value. The procedure, abridged:
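ATP luminescence (CellTiter-Glo) reports metabolically competent cell number after parental HEK293 cells, 2,000/well, were treated with DMSO-dissolved compounds for 18 h at 37 C; reagent incubation 30 min, room temperature.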

Experiment [28] is described as follows: qHTS assay for cell viability of the p53RE-bla HCT-116 cell line (AID 743292). Also: % is scaled to controls: 0 for no effect and ±100 for the full control effect; nearly all actives have a fitted effect of over 55% in size. The procedure, abridged: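 Quantitative high-throughput format: compounds in DMSO were pinned onto p53RE-bla HCT-116 cells (4,000/well) and incubated 16 h at 37 C. Total intracellular ATP, read by CellTiter-Glo luminescence, reflects viable cell number.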
Experiment [29] concerns the target Nuclear receptor subfamily 1 group I member 2 (Rattus norvegicus) (UniProt Q9R1A7). As to the kind of experiment: qHTS assay for small molecule activators of the rat pregnane X receptor (rPXR) signaling pathway (AID 651751; call rule not given here; also: 0% is about no effect). Conditions: rPXR reporter cells, luciferase (One-Glo), 24 h.
Experiment [30] is described as follows: qHTS assay for small molecule activators of the human pregnane X receptor (PXR) signaling pathway (AID 720659; call rule not given here; also: 0% is about no effect).

Results filed as inconclusive are left out. Calls of active or inactive are those of the source. Unless noted, calls follow the shape of the dose curve; as a rule, active = well fitted curve in the direction sought with a large enough effect; inconclusive = small, poorly fitted or top-dose-only effect, or another doubt; inactive = no such curve, though single readings can be large; an effect the other way counts as inactive or inconclusive.

Chain of Vitamin D3 receptor (Homo sapiens) (P11473 whole entry, looked up): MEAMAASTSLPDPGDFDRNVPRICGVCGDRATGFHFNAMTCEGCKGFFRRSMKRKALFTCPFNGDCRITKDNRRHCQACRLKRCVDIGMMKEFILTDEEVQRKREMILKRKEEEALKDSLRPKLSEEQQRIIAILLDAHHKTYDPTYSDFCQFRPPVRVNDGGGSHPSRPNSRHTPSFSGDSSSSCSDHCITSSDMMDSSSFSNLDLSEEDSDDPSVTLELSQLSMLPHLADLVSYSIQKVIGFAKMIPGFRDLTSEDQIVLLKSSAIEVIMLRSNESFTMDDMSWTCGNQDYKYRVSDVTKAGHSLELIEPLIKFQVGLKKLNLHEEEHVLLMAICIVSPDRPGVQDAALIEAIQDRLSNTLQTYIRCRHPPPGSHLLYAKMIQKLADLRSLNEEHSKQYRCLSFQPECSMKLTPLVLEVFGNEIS
Chain of Thyroid hormone receptor beta (Homo sapiens) (P10828 whole entry, looked up): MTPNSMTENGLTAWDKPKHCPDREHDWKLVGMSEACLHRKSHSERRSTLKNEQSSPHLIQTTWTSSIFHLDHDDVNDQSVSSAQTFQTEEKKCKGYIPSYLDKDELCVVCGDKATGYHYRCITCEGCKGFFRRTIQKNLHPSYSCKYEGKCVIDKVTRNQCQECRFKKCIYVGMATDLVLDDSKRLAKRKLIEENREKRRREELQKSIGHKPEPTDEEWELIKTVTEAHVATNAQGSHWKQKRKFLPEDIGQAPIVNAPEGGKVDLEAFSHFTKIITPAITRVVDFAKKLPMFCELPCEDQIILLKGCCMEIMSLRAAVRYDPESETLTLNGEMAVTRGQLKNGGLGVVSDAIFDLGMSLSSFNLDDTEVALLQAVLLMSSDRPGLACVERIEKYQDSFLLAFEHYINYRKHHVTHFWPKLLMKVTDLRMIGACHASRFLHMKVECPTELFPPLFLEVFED
Chain of Estrogen receptor (Homo sapiens) (P03372 whole entry, looked up): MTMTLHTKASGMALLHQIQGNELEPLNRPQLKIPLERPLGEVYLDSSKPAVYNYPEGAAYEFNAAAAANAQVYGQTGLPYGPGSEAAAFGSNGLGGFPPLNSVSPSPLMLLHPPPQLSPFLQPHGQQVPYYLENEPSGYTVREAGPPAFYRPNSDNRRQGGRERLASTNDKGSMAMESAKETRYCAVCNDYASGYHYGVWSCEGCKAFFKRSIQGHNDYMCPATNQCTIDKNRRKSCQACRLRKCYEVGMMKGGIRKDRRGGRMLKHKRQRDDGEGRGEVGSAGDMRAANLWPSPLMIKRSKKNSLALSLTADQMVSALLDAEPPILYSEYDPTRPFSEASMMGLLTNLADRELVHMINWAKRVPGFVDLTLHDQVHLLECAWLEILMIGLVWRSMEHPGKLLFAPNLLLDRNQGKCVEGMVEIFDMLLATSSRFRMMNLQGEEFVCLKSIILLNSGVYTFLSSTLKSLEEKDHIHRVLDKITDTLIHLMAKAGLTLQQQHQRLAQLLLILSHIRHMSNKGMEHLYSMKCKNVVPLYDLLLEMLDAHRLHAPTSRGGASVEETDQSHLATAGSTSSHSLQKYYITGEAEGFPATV
Chain of Androgen receptor (Homo sapiens) (P10275 whole entry, looked up): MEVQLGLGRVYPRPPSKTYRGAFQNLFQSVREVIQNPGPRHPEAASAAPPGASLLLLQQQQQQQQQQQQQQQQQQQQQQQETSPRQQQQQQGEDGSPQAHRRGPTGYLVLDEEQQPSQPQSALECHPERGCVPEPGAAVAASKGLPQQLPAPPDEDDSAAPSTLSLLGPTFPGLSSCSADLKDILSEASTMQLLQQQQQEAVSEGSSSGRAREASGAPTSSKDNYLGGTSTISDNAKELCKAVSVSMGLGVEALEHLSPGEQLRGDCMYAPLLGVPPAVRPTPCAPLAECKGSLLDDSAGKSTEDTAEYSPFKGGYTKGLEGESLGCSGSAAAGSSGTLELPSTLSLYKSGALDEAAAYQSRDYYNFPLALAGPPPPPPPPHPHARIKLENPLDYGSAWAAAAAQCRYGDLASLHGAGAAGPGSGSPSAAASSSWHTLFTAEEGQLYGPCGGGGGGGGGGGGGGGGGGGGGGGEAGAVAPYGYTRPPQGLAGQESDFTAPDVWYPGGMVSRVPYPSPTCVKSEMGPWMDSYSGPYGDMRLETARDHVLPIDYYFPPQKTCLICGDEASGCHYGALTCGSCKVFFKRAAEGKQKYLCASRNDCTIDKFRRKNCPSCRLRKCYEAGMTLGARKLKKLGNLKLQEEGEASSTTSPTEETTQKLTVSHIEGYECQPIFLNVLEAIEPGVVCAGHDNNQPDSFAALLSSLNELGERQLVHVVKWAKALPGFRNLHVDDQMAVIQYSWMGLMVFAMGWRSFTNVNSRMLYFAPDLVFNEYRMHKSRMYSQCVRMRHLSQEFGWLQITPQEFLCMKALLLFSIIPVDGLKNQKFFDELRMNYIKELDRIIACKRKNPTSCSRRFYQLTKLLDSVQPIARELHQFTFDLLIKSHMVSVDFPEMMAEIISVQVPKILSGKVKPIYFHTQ
Chain of Retinoic acid receptor RXR-alpha (Homo sapiens) (P19793 whole entry, looked up): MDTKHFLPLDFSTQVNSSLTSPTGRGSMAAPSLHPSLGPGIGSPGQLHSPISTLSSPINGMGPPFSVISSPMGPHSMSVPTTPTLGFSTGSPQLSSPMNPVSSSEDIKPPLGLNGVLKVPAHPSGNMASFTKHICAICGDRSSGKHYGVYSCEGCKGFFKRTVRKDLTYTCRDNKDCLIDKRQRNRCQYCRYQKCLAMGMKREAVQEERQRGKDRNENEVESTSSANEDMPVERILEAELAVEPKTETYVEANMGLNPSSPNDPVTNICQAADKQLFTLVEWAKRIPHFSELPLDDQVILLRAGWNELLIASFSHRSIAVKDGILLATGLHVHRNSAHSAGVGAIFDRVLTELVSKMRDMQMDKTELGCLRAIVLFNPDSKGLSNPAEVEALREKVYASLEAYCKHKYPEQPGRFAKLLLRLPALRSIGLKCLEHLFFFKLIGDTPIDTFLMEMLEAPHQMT
Chain of Peroxisome proliferator-activated receptor gamma (Homo sapiens) (P37231 whole entry, looked up): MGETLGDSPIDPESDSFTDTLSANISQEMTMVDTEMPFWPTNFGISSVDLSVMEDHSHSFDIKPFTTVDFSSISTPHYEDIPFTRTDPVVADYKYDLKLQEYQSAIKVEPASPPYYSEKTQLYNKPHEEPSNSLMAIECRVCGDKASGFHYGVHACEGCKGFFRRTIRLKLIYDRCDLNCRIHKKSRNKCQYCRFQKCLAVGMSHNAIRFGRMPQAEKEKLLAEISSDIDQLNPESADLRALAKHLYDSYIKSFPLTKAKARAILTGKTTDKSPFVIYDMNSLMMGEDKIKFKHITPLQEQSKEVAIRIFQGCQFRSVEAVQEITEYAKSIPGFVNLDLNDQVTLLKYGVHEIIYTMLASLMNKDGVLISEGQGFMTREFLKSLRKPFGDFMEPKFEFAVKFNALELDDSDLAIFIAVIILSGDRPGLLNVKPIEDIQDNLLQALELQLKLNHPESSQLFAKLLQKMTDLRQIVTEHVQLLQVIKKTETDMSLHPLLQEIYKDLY
Chain of Peroxisome proliferator-activated receptor alpha (Homo sapiens) (Q07869 whole entry, looked up): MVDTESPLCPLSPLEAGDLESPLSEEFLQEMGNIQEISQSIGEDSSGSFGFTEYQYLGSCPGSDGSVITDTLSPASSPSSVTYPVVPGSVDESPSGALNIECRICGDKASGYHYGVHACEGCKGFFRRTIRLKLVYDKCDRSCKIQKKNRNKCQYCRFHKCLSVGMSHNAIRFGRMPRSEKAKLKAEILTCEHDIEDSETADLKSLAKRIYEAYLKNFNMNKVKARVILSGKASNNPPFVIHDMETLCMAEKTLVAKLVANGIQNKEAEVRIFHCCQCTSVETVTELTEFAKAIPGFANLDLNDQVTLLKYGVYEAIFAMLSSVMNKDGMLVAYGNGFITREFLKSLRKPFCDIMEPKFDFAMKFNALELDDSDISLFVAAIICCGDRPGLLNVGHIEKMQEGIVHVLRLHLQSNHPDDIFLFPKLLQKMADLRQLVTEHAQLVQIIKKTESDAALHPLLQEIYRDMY
Chain of Cytochrome P450 3A4 (Homo sapiens) (P08684 whole entry, looked up): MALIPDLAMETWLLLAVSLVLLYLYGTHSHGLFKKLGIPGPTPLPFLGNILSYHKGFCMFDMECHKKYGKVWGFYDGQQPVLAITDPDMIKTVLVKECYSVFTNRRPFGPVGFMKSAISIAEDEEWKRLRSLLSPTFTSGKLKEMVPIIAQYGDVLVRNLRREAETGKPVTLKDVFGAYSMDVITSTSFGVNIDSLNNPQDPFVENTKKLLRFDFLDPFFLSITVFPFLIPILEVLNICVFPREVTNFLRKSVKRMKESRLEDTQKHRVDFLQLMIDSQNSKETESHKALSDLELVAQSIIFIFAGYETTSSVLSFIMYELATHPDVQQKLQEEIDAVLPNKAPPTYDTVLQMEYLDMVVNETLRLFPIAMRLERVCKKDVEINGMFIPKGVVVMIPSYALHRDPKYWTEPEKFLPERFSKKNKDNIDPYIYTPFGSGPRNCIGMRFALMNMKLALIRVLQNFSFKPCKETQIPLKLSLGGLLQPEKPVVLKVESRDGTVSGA
Chain of Nuclear receptor subfamily 1 group I member 2 (Rattus norvegicus) (Q9R1A7 whole entry, looked up): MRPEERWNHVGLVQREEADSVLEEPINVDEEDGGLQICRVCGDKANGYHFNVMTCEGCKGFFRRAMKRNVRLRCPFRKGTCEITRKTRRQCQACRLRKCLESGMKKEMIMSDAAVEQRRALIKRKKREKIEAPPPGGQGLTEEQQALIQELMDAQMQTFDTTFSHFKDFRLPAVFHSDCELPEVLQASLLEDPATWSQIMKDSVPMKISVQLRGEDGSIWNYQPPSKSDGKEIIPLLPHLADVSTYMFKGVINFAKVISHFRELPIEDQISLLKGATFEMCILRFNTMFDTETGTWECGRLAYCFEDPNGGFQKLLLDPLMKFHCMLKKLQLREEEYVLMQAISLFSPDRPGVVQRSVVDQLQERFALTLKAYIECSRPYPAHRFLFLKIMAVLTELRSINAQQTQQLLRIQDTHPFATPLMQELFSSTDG

Consider `COc1cc2c(Cc3c4c5c(cc(OC)c(OC)c5c5c(OC)c(OC)ccc35)CCN4C)c3c4c(cc(OC)c(OC)c4c2cc1OC)CCN3C`, for which the Potency entry in experiment [1] and in experiment [2] was “inactive” in each case.

Turning to `CCCC/C=C\CCCCCCCCO`, the Potency entry in [3], in experiment [4], in [7], in experiment [9], in experiment [11] and in experiment [12] was “inactive” each time. Besides, the Potency result in experiment [15], in experiment [16], in experiment [20], in [25] and in experiment [28] was “inactive” in each case. Also, the activation in experiment [5] was 1.62% (inactive); in experiment [21] it was 0.706% (inactive); in experiment [22], -0.809% (inactive); in experiment [23], 0.183% (inactive). Further, the outcome in [6], in experiment [10], in experiment [13] and in experiment [30] was inactive. In addition, the max response was 56.8% in [8]; -17% in experiment [14]; -4.18% in [17]; -9.15% (inactive) in [18]; 2.88% (inactive) in experiment [24]; -0.523% (inactive) in experiment [26]. Also, the max response in experiment [27] is -8.96% (inactive); in experiment [29], 12.2% (inactive). In experiment [19], the activity change % (negative = inhibition) is 3.63% (inactive).
